Measurements taken from PubChem BioAssay (NCATS).
Inconclusive results are not listed. The source made the active and inactive calls. Calls come from the whole dose curve; as a rule, active = well fitted curve in the direction sought with a large enough effect; inconclusive = small, poorly fitted or top-dose-only effect, or another doubt; inactive = no such curve, though single readings can be large; an effect the other way counts as inactive or inconclusive.

Legend:
[1] = SW1088 Cancer Cell Toxicity qHTS against the NCATS CANVASS Library (AID 1347350); note: nearly all actives have a fitted effect of over 75% in size; note: potency is the fitted concentration of half-maximal effect; for activity change, negative = cytotoxicity: series mostly up to about 38 µM; % is set by controls: 0 for no effect and ±100 for the full control effect
Procedure, shortened: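 Following a 4 h pre-incubation of 1000 seeded cells, compounds were pinned in an 11-pnt dilution series and left for 72 h; viability then came from CellTiter-Glo.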

[2] = HPAF-II 12hr Apoptosis Induction qHTS against the NCATS CANVASS Library (AID 1347358); note: 0% is about no effect
Procedure, shortened: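 Apoptosis in HPAF-II pancreatic cancer cells is scored as caspase 3/7 luminescence following a 12-hour exposure to an 11-point compound series.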

[3] = SDT Cancer Cell Toxicity qHTS against the NCATS CANVASS Library (AID 1347365); note: nearly all actives have a fitted effect of over 60% in size; note: potency is the fitted concentration of half-maximal effect;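 for activity change, negative = cytotoxicity: SDT canine glioma cells 500 per well in 1536 well plates; series mostly up to about 46 µM; % is set by controls: 0 for no effect and ±100 for the full control effect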
Procedure, shortened: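 Dispense 500 SDT cells per well; pin-transfer compounds; incubate 72 hr at 37C, 5% CO2, 95% RH; add CellTiterGlo and read luminescence.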

[4] = KB-3-1 Cancer Cell Toxicity qHTS against the NCATS CANVASS Library (AID 1347366); note: nearly all actives have a fitted effect of over 75% in size
Procedure, shortened: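 Seed KB-3-1 cells at 500/well in DMEM with 10% FBS, add compounds, incubate 72 hr at 37C and 5% CO2, then add CellTiter-Glo and read luminescence after 10 minutes.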

[5] = G06 Cancer Cell Toxicity qHTS against the NCATS CANVASS Library (AID 1347368); note: nearly all actives have a fitted effect of over 60% in size; note: potency is the fitted concentration of half-maximal effect
Procedure, shortened: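 Cytotoxicity toward canine glioma G06 cells is scored from cellular ATP via luminescence after 72 hr compound exposure at 500 cells/well.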

[6] = qHTS for ATAD5 Antagonist screened against the NCATS CANVASS Library (AID 1347370); note: nearly all actives have a fitted effect of over 65% in size; note: potency is the fitted concentration of half-maximal effect
Procedure, shortened: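 HEK293T cells with a stably integrated ATAD5-controlled luciferase reporter were exposed to compounds (11-pt) alongside 10 uM 5-fluorouridine as ATAD5 stabilizer for 16hr at 37C. Viability was read by CellTiter-Fluor fluorescence, then ATAD5 by luminescence.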

[7] = target: Nuclear receptor subfamily 1 group I member 3 (Homo sapiens) (UniProt Q14994); assay: qHTS for Constitutive Androstane Receptor (CAR) Antagonist screened against the NCATS CANVASS Library (AID 1347372);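 note: cells stimulated with 50 nM CITCO agonist so inhibition reflects antagonism; series mostly up to about 46 µM; % is set by controls: 0 for no effect and ±100 for the full control effect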
Sequence of Nuclear receptor subfamily 1 group I member 3 (Homo sapiens) (Q14994 whole entry, looked up): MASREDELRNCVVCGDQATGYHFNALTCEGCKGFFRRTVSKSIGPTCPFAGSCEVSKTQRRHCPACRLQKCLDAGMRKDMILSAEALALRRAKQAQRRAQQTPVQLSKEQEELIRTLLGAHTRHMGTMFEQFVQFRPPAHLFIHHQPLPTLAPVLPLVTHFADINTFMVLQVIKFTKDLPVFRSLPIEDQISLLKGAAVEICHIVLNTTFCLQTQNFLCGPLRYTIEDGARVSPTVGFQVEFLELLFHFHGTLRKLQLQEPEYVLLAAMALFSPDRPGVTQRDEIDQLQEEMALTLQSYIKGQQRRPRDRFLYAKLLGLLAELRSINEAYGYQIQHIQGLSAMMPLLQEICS
Procedure, shortened: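 HepG2 cells stably carrying hCAR and a CYP2B6-2.2kb luciferase reporter were exposed to compounds plus 50 nM CITCO for 24hr at 37C. CAR activity was read by ONE-Glo luminescence, with viability measured first by CellTiter-Fluor.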

[8] = target: Nuclear receptor subfamily 1 group I member 3 (Homo sapiens) (UniProt Q14994); assay: qHTS for Constitutive Androstane Receptor (CAR) Agonist screened against the NCATS CANVASS Library (AID 1347373);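 note: every well also contained 1.5 µM PK11195 alongside the test compound; 0% is about no effect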
Procedure, shortened: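 CAR agonism is scored as CYP2B6-promoter luciferase induction in a double-stable transfected HepG2 line, where 1.5uM PK11195 is included in each well. Compounds were tested over a 24hr exposure.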

[9] = qHTS for Hypoxia signaling pathway (HIF-1) antagonists against the NCATS CANVASS Library (AID 1347374);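 note: HRE-bla ME-180 cells stimulated with cobalt chloride to stabilize HIF-1alpha; series mostly up to about 38 µM; % is set by controls: 0 for no effect and ±100 for the full control effect; nearly all actives have a fitted effect of over 60% in size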
Procedure, shortened: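 HRE-bla ME-180 cells (2,000/well, 0.5% dialyzed FBS) were pre-incubated 5 h, then given an 11-point compound series plus CoCl2 (60 uM solution as added) for 17 h at 37C. CCF4 β-lactamase read (ex 405, em 460/530 nm) after 2 h at RT.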

[10] = 10-beta competent E. coli microbial cell viability qHTS against the NCATS CANVASS Library (AID 1347376); note: series mostly up to about 46 µM; 0% is about no effect
Procedure, shortened: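 Cytotoxicity toward competent E. coli is scored from cellular ATP content via BacTiter-Glo luminescence following overnight compound exposure at 37C, 5% CO2.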

[11] = qHTS for H2AX Agonists against the NCATS CANVASS Library (AID 1347378);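 note: phospho-H2AX S139 level in CHO-K1 lysates by TR-FRET emission ratio; 0% is about no effect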
Procedure, shortened: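 Following overnight seeding, CHO-K1 cells are incubated with a concentration series of compound for 3 hr at 37C (final DMSO 0.76%). Cells are then lysed, detection antibodies added, and emission ratio 665/620 nm recorded after 24 hr at room temperature.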

[12] = Cytotoxicity qHTS for assessment of Hepg2 cells membrane integrity screened against the NCATS CANVASS Library (AID 1347387)
Procedure, shortened: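 Fluorescence proportional to lysed-cell number, from LDH leaking out of HepG2 cells exposed 5 hr at 37C to 0.59 nM - 46 uM compound (11-point qHTS), is measured after 10 min with CytoTox-ONE.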

[13] = qHTS for Activators of p53 Stress Response Pathway screened against the NCATS CANVASS Library (AID 1347388); note: potency is the fitted concentration of half-maximal effect; for activation: 0% is about no effect
Procedure, shortened: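 p53RE-bla HCT-116 cells (4000/well) were plated 5 h at 37C, exposed to compounds for 16 h at 37C over an 11-point concentration series, then loaded with CCF4 for 2 h at room temperature; 460/530 nm emission ratio read.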

[14] = qHTS assay for small molecule disruptors of mitochondrial membrane potential screened against the NCATS CANVASS Library (AID 1347389); note: nearly all actives have a fitted effect of over 60% in size; note: potency is the fitted concentration of half-maximal effect
Procedure, shortened: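 Compounds tested in 11-point qHTS series on HepG2 cells for 1 hr; membrane-potential dye added for 30 min at 37C. Lower red-to-green ratio indicates loss of potential.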

[15] = qHTS for activators of dead-cell proteases activity screened against the NCATS CANVASS Library (AID 1347392);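 note: luminescence from protease leaking out of membrane-damaged cells cleaving impermeant substrate; 0% is about no effect; rising signal means more cytotoxicity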
Procedure, shortened: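 HepG2 cells (2000/well) attached 18 h at 37C, then exposed 5 h to compounds (11-point qHTS). Dead-cell protease activity read as luminescence from cell-impermeant AAF-aminoluciferin substrate after 15 min at room temperature.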

[16] = qHTS for inhibitors of ER calcium dysfunction: SERCaMP assay screened against the NCATS CANVASS Library (AID 1347393); note: nearly all actives have a fitted effect of over 40% in size; note: potency is the fitted concentration of half-maximal effect;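 for activity change, negative = inhibition: series mostly up to about 77 µM; % is set by controls: 0 for no effect and ±100 for the full control effect; lower secreted reporter signal means inhibitor of ER calcium depletion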
Procedure, shortened: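 qHTS in SH-SY5Y reporter cells: 16 h compound pretreatment, 4 h thapsigargin, then secreted Gaussia luciferase measured by luminescence.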

[17] = Redox Reaction Profiling qHTS: Assay Interference Panel against the NCATS CANVASS Library (AID 1347401);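 note: 100% = activation by 2 µM chloranil control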
Procedure, shortened: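 Resazurin (5 uM) conversion to resorufin measured with 200 uM DTT in 50 mM HEPES pH 7.3, 50 mM NaCl. Compounds tested in 11-point qHTS series. Fluorescence (ex 525/em 598 nm) read before and after 15 min dark incubation.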

[18] = HEK-293 Cancer Cell Toxicity qHTS against the NCATS CANVASS Library (AID 1347355); note: series mostly up to about 46 µM; nearly all actives have a fitted effect of over 65% in size
Procedure, shortened: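 qHTS cytotoxicity: compounds tested in 11 concentrations on 1000 seeded cells per well over 72 h; bortezomib served as control; signal from CellTiter-Glo luminescence.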

[19] = Secretion counterscreen for inhibitors of the SERCaMP assay screened against the NCATS CANVASS Library (AID 1347390);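 note: light from luciferase secreted into medium read as a measure of general secretion; series mostly up to about 77 µM; % is set by controls: 0 for no effect and ±100 for the full control effect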
Procedure, shortened: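 Counterscreen identifying compounds that disrupt secretion, using SH-SY5Y cells with a constitutively secreted Gaussia luciferase reporter. A 20 h compound exposure (top 77 uM) precedes luminescent detection with coelenterazine.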

[20] = Viability qHTS for inhibitors of the SERCaMP assay screened against the NCATS CANVASS Library (AID 1347400); note: series mostly up to about 92 µM; % is set by controls: 0 for no effect and ±100 for the full control effect; nearly all actives have a fitted effect of over 70% in size
Procedure, shortened: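 Cytotoxicity counter-screen: ATP content (CellTiter-Glo luminescence) of SH-SY5Y-GLuc SERCaMP MJH297 cells after 48 h at 37C with compounds in an 11-point qHTS series.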

C[C@@H]1C[C@H]2C[C@]3(CCCCN3C)[C@@H]3C[C@H]2[C@H](C1)N(C)C3
active: Potency [5] 18.7 µM | Potency [16] 30.5 µM
inactive: Potency [1] | Potency [2] | Potency [3] | Potency [4] | Potency [6] | Potency [7] | outcome [8] | Potency [9] | outcome [10] | Potency [11] | outcome [12] | Potency [13] | Potency [14] | Potency [15] | Potency [17]

COc1ccc([C@@H]2c3cc(OC)c(OC)cc3C(=O)[C@H](C)C2C)cc1OC (stereo partly drawn)
inactive: outcome [1] inactive [at 7.64 µM] | outcome [18] inactive [at 9.19 µM] | caspase activation [2] 2.3% [at 9.19 µM] | outcome [3] inactive [at 9.19 µM] | activity change, negative = cytotoxicity [4] 8.45% [at 9.19 µM] | activity change, negative = cytotoxic [5] 9.12% [at 9.19 µM] | activity change, negative = inhibition [6] -23.2% [at 9.19 µM] | activity change, negative = inhibition [7] -2.16% [at 9.19 µM] | activation [8] 1.07% [at 9.19 µM] | activity change, negative = inhibition [9] 9.63% [at 7.64 µM] | activation [11] -1.51% [at 15.3 µM] | cytotoxicity (LDH release) [12] 0.689 [at 9.19 µM] | activation [13] 4.12% [at 9.19 µM] | activity change, negative = depolarization [14] -7.07% [at 9.19 µM] | activity change, negative = inhibition [19] -9% [at 15.3 µM] | activation (cytotoxicity) [15] -0.488% [at 9.19 µM] | activity change, negative = cytotoxicity [20] 9.45% [at 18.4 µM] | activation (redox signal) [17] -5.6% [at 11.4 µM]

CC1=CC[C@@]2(C[C@@H]1O)[C@@H](C(=O)O)CC[C@H]2C(C)C
inactive: Potency [1] | Potency [18] | Potency [2] | Potency [3] | Potency [4] | Potency [5] | Potency [6] | Potency [7] | outcome [8] | Potency [9] | outcome [10] | Potency [11] | outcome [12] | Potency [13] | Potency [14] | Potency [19] | Potency [15] | Potency [20] | Potency [17]

C=C1/C=C\C(CCC)=C\c2csc(n2)C(C)NC(=O)C[C@@]2(CC(=O)O)CCC(=C)[C@H](C1)S2 (stereo partly drawn)
inactive: Potency [1] | Potency [18] | Potency [2] | Potency [4] | Potency [5] | Potency [6] | Potency [7] | outcome [8] | Potency [9] | outcome [10] | Potency [11] | outcome [12] | Potency [13] | Potency [14] | Potency [19] | Potency [15] | Potency [16] | Potency [20] | Potency [17]

C1=C2CCCN[C@@H]2[C@@H]2CCN3CCCC[C@@H]3[C@H](C1)C2
inactive: Potency [1] | Potency [18] | Potency [2] | Potency [3] | Potency [4] | Potency [5] | Potency [6] | Potency [7] | outcome [8] | Potency [9] | outcome [10] | Potency [11] | outcome [12] | Potency [13] | Potency [14] | Potency [19] | Potency [15] | Potency [16] | Potency [20] | Potency [17]

CC(C)=CCC/C(C)=C/Cc1c(O)c(CC=C(C)C)c(O)c2c(=O)c3cc(O)ccc3oc12
active: Potency [1] 9.43 µM | Potency [3] 20.9 µM | Potency [5] 23.5 µM | Potency [6] 13.2 µM | Potency [14] 1.86 µM
inactive: Potency [2] | Potency [7] | outcome [8] | outcome [10] | outcome [12] | Potency [19] | Potency [20] | Potency [17]

CNc1ccc(Cl)cc1C(=O)OC[C@]1(C)[C@H]2CC[C@]3(C)[C@@H](C[C@@H](OC)[C@H](C)[C@H]3C3=C(O)C(=O)OC3O)[C@]2(C)CC[C@H]1O (stereo partly drawn)
active: Potency [13] 20.9 µM
inactive: Potency [18] | Potency [2] | Potency [4] | Potency [6] | Potency [7] | outcome [8] | Potency [9] | outcome [10] | Potency [11] | outcome [12] | Potency [14] | Potency [19] | Potency [15] | Potency [16] | Potency [20] | Potency [17]
